From PubChem BioAssay
PI5P4K alpha inh – qHTS for Inhibitors of phosphatidylinositol 5-phosphate 4-kinase (PI5P4K). PI5P4Kalpha enzyme, ADP-Glo luminescence, 60 min; active compounds read low. hit rate 1.2% among 330,000. max response, %. Phosphatidylinositol 5-phosphate 4-kinase type-2 alpha (Homo sapiens), P48426; active = max response of -50% or lower; inconclusive = between -30% and -50%; inactive = -30% or higher; also: value at the top dose of about 77 µM; % is scaled to controls: 0 for no effect and ±100 for the full control effect
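Luminescence from ADP-Glo served as readout of PI5P4Kalpha activity in a qHTS format. Reaction: enzyme, substrate, compound, ATP at 5 microM final, 60 min at RT.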
VDR inh – Inhibitors of the vitamin D receptor (VDR): qHTS | AID 504847, 2011 | VDR-SRC2-3 peptide fluorescence polarization, 2 h | Vitamin D3 receptor (Homo sapiens), P11473 | Potency, µM, for inactives: max response, negative = inhibition, most hits filed as inhibitors | hit rate 0.93% among 400,000; also: potency is read from the fitted curve at half-maximal effect; % is scaled to controls: 0 for no effect and ±100 for the full control effect
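After 23 nl compound addition and a short centrifugation, plates sat for 2 hours at ambient temperature; polarization of fluorescence then indicated loss of VDR binding to peptide SRC2-3.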
Rango dissoc inh – qHTS Assay for Inhibitors of RanGTP induced Rango (Ran-regulated importin-beta cargo) - Importin beta complex dissociation; Biochemical FRET Rango-importin beta, RanGTP-induced dissociation; Potency, µM (series often up to 46.1 µM), inactives show at the highest dose activity change, negative = inhibition; hit rate 0.071% among 340,000; calls by dose curve; also: potency is read from the fitted curve at half-maximal effect; % of control where 0% means no effect; nearly all actives have a fitted effect of over 45% in size
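Rango FRET biosensor (snurportin-1 IBB flanked by N-terminal EYFP and C-terminal CFP10) at 0.1 uM, with 0.25 uM importin beta in PBS, 1mM DTT, 0.02% Tween-20, 0.1% BSA. 0.6 uM Ran, 2mM GTP and 0.2 uM RCC1 were then added for 45 min at room temperature. Inhibition read as loss of FRET rise.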
Rango-impB inh – qHTS Assay for Inhibitors of Rango (Ran-regulated importin-beta cargo) - Importin beta complex formation | Importin subunit beta-1 (Homo sapiens), Q14974 | Rango CFP/YFP FRET sensor + importin beta, 45 min | Potency, µM (doses to about 92.2 µM), for the others: at the highest dose inhibition of complex formation | hit rate 0.031% among 340,000; calls by dose curve;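 also: potency is read from the fitted curve at half-maximal effect; 0% = DMSO wells and 100% = buffer wells lacking importin beta; nearly all actives have a fitted effect of over 15% in size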
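Inhibition scored from the CFP 486 nm/YFP 530 nm FRET ratio 45 min after adding 0.125 microM importin beta to 50 nM Rango biosensor preincubated 5 min with compound (room temperature, PBS with DTT, Tween-20, BSA). No-importin wells as positive control.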
GCN5L2 inh – qHTS Assay for Inhibitors of GCN5L2. Histone acetyltransferase KAT2A (Homo sapiens), Q92830. GCN5L2 HAT assay, ThioGlo1 CoA-SH fluorescence. Potency, µM (highest dose often 58.9 µM), for inactives: top-dose activity change, negative = inhibition, actives largely listed as inhibitors. hit rate 0.21% among 390,000. AID 504327, 2011; also: potency is read from the fitted curve at half-maximal effect; % is scaled to controls: 0 for no effect and ±100 for the full control effect
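Fluorescence readout, Ex340nm/Em540nm: ThioGlo1 (50uM final) reacts with free CoA thiol released as 20nM GCN5L2 acetylates H3(1-25) peptide (75uM) using acetyl-CoA (70uM). Compound and enzyme sat 15 min beforehand; 20 min room-temperature reaction.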
PLK1 PBD inh – qHTS for Inhibitors of PLK1-PDB (polo-like kinase 1 - polo-box domain): Primary Screen; Serine/threonine-protein kinase PLK1 (Homo sapiens), P53350; Plk1 PBD binding of FITC phosphopeptide, fluorescence polarization; Potency, µM, for inactives: max response, negative = inhibition, most hits filed as inhibitors; hit rate 2.8% among 360,000; AID 720504, 2013; also: potency is read from the fitted curve at half-maximal effect; series mostly up to about 57 µM; % is scaled to controls: 0 for no effect and ±100 for the full control effect; nearly all actives have a fitted effect of over 65% in size
Target sequence (P53350 whole entry, looked up, the tested form may be a part): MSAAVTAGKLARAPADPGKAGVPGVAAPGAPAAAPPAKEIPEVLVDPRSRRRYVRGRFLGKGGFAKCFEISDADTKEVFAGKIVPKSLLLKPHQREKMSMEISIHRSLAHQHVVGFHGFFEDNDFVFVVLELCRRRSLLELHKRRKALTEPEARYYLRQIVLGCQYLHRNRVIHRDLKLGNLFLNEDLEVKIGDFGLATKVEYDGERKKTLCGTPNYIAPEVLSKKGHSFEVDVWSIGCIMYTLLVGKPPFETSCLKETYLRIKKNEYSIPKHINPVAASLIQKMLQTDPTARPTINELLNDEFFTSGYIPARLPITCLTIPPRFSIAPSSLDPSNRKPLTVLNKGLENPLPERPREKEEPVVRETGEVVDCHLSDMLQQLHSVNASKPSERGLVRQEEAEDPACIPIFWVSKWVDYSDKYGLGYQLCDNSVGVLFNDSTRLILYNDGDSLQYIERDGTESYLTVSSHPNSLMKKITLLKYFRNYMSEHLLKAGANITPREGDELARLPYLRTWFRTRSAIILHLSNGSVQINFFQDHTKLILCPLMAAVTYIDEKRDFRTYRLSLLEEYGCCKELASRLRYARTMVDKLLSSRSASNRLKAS
* = called active by the depositor. Compounds with a hit are over-represented: about 3.6% of the library has one in this group of screens. Unless noted, calls follow the shape of the dose curve; as a rule, active = well fitted curve in the direction sought with a large enough effect; inconclusive = small, poorly fitted or top-dose-only effect, or another doubt; inactive = no such curve, though single readings can be large; an effect the other way counts as inactive or inconclusive.

How did O=C1c2ccccc2C(=O)N1CCCc1nc(-c2ccccn2)no1 do in these assays?
PI5P4K alpha inh: -7.2; VDR inh: -17.8%; Rango dissoc inh: -8.0%; Rango-impB inh: 4.2%; GCN5L2 inh: -3.1%; PLK1 PBD inh: 29.9µM*

Results for CC1=C([N+](=O)[O-])C(c2ccc3c(c2)OCO3)N(C)C(=O)N1C (stereo unspecified) ?
PI5P4K alpha inh: inconclusive; VDR inh: inconclusive; Rango dissoc inh: 1.0%; Rango-impB inh: -2.0%; GCN5L2 inh: -0.4%; PLK1 PBD inh: 8.44µM*

Results for COc1cccc(-c2nc3ccccc3c(=O)o2)c1 ?
VDR inh: -20.6%; Rango dissoc inh: 18.3%; Rango-impB inh: 3.1%; GCN5L2 inh: -0.1%; PLK1 PBD inh: -2.9%

How did Fc1ccc(Nc2nc(SCc3ccccc3F)nc3ccccc23)cc1 do in these assays?
VDR inh: 10.3%; GCN5L2 inh: 0.7%

What do the screens show for `CC1=C(C(=O)Nc2cccnc2)C(c2ccc(F)cc2)n2nc(-c3cccc(C)c3)nc2N1` (stereo unspecified)?
VDR inh: -8.7%; GCN5L2 inh: -4.6%

Results for OCCN1CCN(C(c2cccs2)c2ccc3cccnc3c2O)CC1 (stereo unspecified) ?
GCN5L2 inh: -16.0%

What do the screens show for `CC(C)(C)OC(=O)C1=NOC2(C=CC(=O)C=C2)C1`?
VDR inh: 28.2µM*

Results for COc1cc(C2NC(=O)C(C#N)=C(Nc3cccc(C)c3)S2)ccc1O (stereo unspecified) ?
PI5P4K alpha inh: -23.4; VDR inh: 31.6µM*; Rango dissoc inh: 4.3%; Rango-impB inh: 1.2%; GCN5L2 inh: -5.1%; PLK1 PBD inh: inconclusive

How did CCOC(=O)/C=C1\SCC(=O)N1CC(=O)c1ccc[nH]1 do in these assays?
PI5P4K alpha inh: -53.4*; VDR inh: -0.6%; Rango dissoc inh: -28.9%; Rango-impB inh: -3.0%; GCN5L2 inh: -3.6%; PLK1 PBD inh: -1.3%

What do the screens show for `CCN(CCS(=O)(=O)c1ccc(Cl)cc1)C(=O)Nc1ccccc1`?
PI5P4K alpha inh: 6.8; VDR inh: -1.0%; Rango dissoc inh: 1.5%; Rango-impB inh: -1.1%; GCN5L2 inh: 2.0%; PLK1 PBD inh: -12.8%

How did CC(CNC(=O)C1CCN(Cc2cc3ccccc3n2Cc2ccccc2)CC1)c1ccccc1 (stereo unspecified) do in these assays?
VDR inh: 1.0%; GCN5L2 inh: -7.3%

How did COc1ccc2cc(CNc3ccc(OC)c(OC)c3)c(=O)n(CC(=O)Nc3ccc(C)cc3)c2c1 do in these assays?
VDR inh: 5.5%; GCN5L2 inh: -12.7%

What do the screens show for `CC(C)c1ccc(S(=O)(=O)N2CCN(C(=S)NCc3ccco3)CC2)cc1`?
PI5P4K alpha inh: inconclusive; VDR inh: inconclusive; Rango dissoc inh: -19.9%; Rango-impB inh: -4.7%; GCN5L2 inh: -12.6%; PLK1 PBD inh: 21.2µM*

What do the screens show for `CCCS(=O)(=O)c1ncc(Cl)c(C(=O)N(Cc2ccccc2)Cc2ccco2)n1`?
VDR inh: 22.4µM*; GCN5L2 inh: -2.9%

How did CCOc1cc(/C=N/n2cnnc2)ccc1OS(=O)(=O)c1ccccc1 do in these assays?
PI5P4K alpha inh: -1.4; VDR inh: -3.4%; Rango dissoc inh: 0.4%; Rango-impB inh: -2.0%; GCN5L2 inh: -8.7%; PLK1 PBD inh: 0.5%
